Test results from PubChem BioAssay.
The source made the active and inactive calls. Unless noted, how the calls were made is not given here.

What was measured:
[1] = anti-His antibody binders, primary screen, artefact control for SMM control protein annotation, biochemical, small-molecule microarray, 635 nm fluorescence (AID 1128); conditions: anti-His Alexa647 antibody binding, higher = more signal;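 further: score merges feature fluorescence with signal-to-noise for each printed compound spot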
[2] = tested on: Human papillomavirus type 1a E7 protein (residues 1-88); experiment: HPV1a E7 small-molecule binders, primary screen, biochemical, small-molecule microarray, residues 1-88, 635 nm (AID 1129); conditions: small-molecule microarray binding, fluorescence 635 nm; higher = more signal
[3] = molecular target: Focal adhesion kinase 1 (Homo sapiens) (UniProt Q05397); experiment: small-molecule microarray binders of FAK, primary screen, biochemical, 635/667 nm fluorescence, BSA, DTT (AID 1130); conditions: PTK2 binding, 635 nm fluorescence, higher = more signal;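 further: composite of spot emission at 667 nm and signal to noise over triplicate slides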
[4] = tested on: Fibrinogen (Alexa647-labelled); experiment: fibrinogen binders on compound microarrays, profiling panel, artefact control for SMM control-protein annotation, biochemical, small-molecule microarray, 635/667 nm fluorescence (AID 1131); conditions: fibrinogen-A647 binding fluorescence, higher = more signal;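 further: z-score merges 667 nm fluorescence with per-spot signal-to-noise over triplicate slides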
[5] = molecular target: Follistatin (Homo sapiens) (UniProt P19883); experiment: follistatin binders on small-molecule microarrays, primary screen, biochemical, small-molecule microarray, 635/667 nm fluorescence (AID 1132); conditions: FST binding, 635 nm fluorescence, higher = more signal
[6] = molecular target: Fibroblast growth factor 2 (Homo sapiens) (UniProt P09038); experiment: FGF2 binders on small-molecule microarrays, primary screen, biochemical, small-molecule microarray, 635/667 nm fluorescence (AID 1133); conditions: small-molecule microarray binding, FGF2, fluorescence 635/667; higher = more signal
[7] = mitochondrial membrane potential change in A549 cells, profiling panel, cell-based, JC-1 fluorescence, basal, 24 h, 100 nL (AID 1138); conditions: higher = more signal;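 further: A549 lung adenocarcinoma cells under basal conditions with no added stimulus; test concentration not given here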
[8] = tested on: Lefty1; experiment: Lefty1 binders on small-molecule microarrays, primary screen, biochemical, small-molecule microarray, 635/667 nm fluorescence (AID 1139); conditions: small-molecule microarray binding, fluorescence 635/667; higher = more signal
[9] = tested on: wheat germ agglutinin (Triticum aestivum), Alexa647-labelled; experiment: wheat germ agglutinin binders on compound microarrays, profiling panel, artefact control for SMM control-protein annotation, biochemical, small-molecule microarray, 635/667 nm fluorescence (AID 1140); conditions: WGA-A647 binding, 635 nm fluorescence, higher = more signal;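 further: score merges 667 nm feature emission with signal to noise over triplicate slides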
[10] = molecular target: Luciferin 4-monooxygenase (Photinus pyralis) (UniProt P08659); experiment: firefly luciferase enzyme inhibitors, primary screen, biochemical, luminescence, purified enzyme, 2006 set (AID 1141); conditions: SteadyGlo luminescence, 30 min; higher = more signal, called active from +8 up or from −8 down unless noted;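 further: cell-free assay with purified firefly luciferase at 100 ng per well in PBS; test concentration not given here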
[11] = tested on: Wnt5a (protein binding on small-molecule microarray); experiment: Wnt5a binders on small-molecule microarray, primary screen, biophysical, 635/667 nm fluorescence (AID 1142); conditions: 635 nm fluorescence, higher = more signal;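 further: fluorescence read at 667 nm with signal to noise per printed feature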
[12] = cell viability in Huh7 cells, primary screen, cytotoxicity control for HCV replication inhibitor project, CellTiter-Glo luminescence, basal, 48 h (AID 1143); conditions: Huh7 HCV replicon, CellTiter-Glo luminescence, 48 h, higher = more signal, called active from +8 up or from −8 down unless noted;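 further: Huh7 hepatoma cells carrying a hepatitis C replication reporter with no stimulus; test concentration not given here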
[13] = P. aeruginosa biofilm formation inhibitors, primary screen, PAO1 strain, BacTiter-Glo luminescence, LB-PBS (AID 1144); conditions: 12 h, higher = more signal
[14] = CREB reporter modulators without forskolin, primary screen, cell-based, PC12, CRE-LacZ reporter, unstimulated (AID 1145); conditions: no forskolin, luminescence, 4.5 h; higher = more signal, called active from +8 up or from −8 down unless noted
[15] = CREB reporter modulators under forskolin, primary screen, cell-based, PC12, CRE-LacZ reporter, forskolin-stimulated (AID 1146); conditions: luminescence, 4.5 h; higher = more signal, called active from +8 up or from −8 down unless noted;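 further: PC12 cells with 6xCRE LacZ reporter stimulated by forskolin 10 µM; beta-galactosidase reporter signal reflecting CREB driven transcription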
[16] = molecular target: Streptavidin (Streptomyces avidinii) (UniProt P22629); experiment: streptavidin binders on small-molecule microarray, primary screen, artefact control for SMM compound annotation, biophysical, 635/667 nm fluorescence (AID 1147); conditions: streptavidin binding, higher = more signal;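 further: signal reflects streptavidin binding to arrayed compounds as a control protein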
[17] = small-molecule binders of probe aInhba, primary screen, biochemical, small-molecule microarray, 635/667 nm fluorescence (AID 1148); conditions: higher = more signal; small-molecule microarray, probe aInhba, fluorescence unless noted;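 further: score merges 667nm spot fluorescence with signal-to-noise for antibody binding to printed compounds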
[18] = molecular target: Torsin-1A (Homo sapiens) (UniProt O14656); experiment: torsin A binders from cell lysate, primary screen, small-molecule microarray, wild-type, 635/667 nm (AID 1149); conditions: COS7 hTOR1A-WT lysate, 635 nm fluorescence, higher = more signal
[19] = molecular target: Torsin-1A (Homo sapiens) (UniProt O14656); experiment: small-molecule binders of mutant TOR1A in lysate, primary screen, cell lysate, small-molecule microarray, COS7 lysate, 635/667 nm fluorescence (AID 1150); conditions: COS7 hTOR1A mutant lysate, 635 nm fluorescence, higher = more signal;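 further: score pools 667 nm emission and signal to noise measuring lysate protein binding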
[20] = tested on: Sonic hedgehog protein (Shh); experiment: small-molecule binders of Shh protein, primary screen, biochemical, small-molecule microarray, 635/667 nm fluorescence (AID 1151); conditions: small-molecule microarray binding, 635 nm fluorescence; higher = more signal;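 further: Shh protein binding to compounds spotted on small-molecule microarray slides; score combines spot fluorescence intensity with signal-to-noise across triplicate slides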

Torsin-1A (Homo sapiens), sequence (O14656 whole entry, looked up): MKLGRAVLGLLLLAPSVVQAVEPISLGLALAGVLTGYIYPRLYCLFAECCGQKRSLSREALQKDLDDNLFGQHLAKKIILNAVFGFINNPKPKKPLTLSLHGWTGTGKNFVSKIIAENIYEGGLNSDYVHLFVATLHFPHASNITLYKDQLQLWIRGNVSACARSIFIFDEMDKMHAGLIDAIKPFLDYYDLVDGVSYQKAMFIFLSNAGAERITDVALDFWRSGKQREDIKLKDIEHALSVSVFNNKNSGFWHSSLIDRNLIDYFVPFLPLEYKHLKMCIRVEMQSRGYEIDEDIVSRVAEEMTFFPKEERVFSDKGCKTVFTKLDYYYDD
Luciferin 4-monooxygenase (Photinus pyralis), sequence (P08659 whole entry, looked up): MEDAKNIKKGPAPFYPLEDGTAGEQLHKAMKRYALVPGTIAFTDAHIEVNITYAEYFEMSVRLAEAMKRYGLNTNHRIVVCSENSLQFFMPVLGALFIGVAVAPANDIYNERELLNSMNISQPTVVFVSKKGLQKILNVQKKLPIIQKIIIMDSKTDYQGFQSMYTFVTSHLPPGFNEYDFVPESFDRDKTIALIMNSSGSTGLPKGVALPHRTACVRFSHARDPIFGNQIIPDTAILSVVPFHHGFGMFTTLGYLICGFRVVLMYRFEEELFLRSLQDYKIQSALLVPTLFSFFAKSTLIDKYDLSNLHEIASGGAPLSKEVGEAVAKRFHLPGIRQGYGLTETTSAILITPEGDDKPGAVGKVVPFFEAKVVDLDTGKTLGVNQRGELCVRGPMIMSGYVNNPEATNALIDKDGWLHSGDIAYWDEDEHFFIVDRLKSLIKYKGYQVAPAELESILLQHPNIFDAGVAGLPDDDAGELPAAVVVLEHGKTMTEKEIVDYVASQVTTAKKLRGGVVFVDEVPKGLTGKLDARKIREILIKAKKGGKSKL
Focal adhesion kinase 1 (Homo sapiens), sequence (Q05397 whole entry, looked up): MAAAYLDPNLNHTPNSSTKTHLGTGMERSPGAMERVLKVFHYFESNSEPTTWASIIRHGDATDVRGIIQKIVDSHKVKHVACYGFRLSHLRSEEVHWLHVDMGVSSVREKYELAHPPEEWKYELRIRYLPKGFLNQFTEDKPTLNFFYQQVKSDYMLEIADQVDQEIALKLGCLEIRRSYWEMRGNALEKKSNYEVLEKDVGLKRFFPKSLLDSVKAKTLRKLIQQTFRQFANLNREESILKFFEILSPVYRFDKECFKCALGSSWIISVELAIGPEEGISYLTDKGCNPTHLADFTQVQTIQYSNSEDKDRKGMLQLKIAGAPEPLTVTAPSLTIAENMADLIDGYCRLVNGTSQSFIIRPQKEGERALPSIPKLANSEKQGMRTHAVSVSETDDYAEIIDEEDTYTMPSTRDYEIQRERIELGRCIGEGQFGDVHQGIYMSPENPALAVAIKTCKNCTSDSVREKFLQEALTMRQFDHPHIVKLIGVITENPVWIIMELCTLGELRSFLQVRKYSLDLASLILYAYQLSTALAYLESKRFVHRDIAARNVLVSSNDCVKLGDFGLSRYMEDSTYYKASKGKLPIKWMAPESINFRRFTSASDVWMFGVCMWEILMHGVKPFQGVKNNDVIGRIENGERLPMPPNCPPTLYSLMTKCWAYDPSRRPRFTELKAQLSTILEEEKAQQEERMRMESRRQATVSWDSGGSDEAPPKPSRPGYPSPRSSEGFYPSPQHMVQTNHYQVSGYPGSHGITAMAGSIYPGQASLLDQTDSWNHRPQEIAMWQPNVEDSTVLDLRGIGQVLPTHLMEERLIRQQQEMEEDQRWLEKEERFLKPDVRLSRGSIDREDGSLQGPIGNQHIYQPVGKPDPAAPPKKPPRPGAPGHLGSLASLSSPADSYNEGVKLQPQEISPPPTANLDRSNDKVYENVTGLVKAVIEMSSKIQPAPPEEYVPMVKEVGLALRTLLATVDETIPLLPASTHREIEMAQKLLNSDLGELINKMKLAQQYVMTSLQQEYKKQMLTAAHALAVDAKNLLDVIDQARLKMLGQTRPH
Streptavidin (Streptomyces avidinii), sequence (P22629 whole entry, looked up): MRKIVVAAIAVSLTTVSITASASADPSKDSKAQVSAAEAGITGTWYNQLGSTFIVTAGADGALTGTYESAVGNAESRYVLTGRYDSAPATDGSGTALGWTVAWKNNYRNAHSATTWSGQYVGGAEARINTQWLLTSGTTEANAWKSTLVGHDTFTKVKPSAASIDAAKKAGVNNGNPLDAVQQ
Follistatin (Homo sapiens), sequence (P19883 whole entry, looked up): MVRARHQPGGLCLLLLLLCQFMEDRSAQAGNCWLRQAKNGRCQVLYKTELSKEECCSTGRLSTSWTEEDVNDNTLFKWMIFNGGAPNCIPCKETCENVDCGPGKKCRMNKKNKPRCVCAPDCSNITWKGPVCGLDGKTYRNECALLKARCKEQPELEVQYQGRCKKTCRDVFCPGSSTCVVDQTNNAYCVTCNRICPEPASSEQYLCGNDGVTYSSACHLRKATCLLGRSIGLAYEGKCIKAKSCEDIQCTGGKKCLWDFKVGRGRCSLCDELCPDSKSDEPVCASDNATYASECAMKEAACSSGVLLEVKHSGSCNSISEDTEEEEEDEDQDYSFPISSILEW
Fibroblast growth factor 2 (Homo sapiens), sequence (P09038 whole entry, looked up): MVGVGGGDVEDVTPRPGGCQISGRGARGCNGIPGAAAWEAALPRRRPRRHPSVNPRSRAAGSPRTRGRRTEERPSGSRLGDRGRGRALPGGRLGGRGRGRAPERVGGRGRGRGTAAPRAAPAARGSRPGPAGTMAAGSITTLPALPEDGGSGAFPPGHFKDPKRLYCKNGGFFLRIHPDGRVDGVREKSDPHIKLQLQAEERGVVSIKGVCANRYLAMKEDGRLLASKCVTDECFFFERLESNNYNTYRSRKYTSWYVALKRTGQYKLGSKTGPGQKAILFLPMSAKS

| Structure (SMILES) | composite z-score [1] | composite z-score [2] | composite z-score [3] | composite z-score [4] | composite z-score [5] | composite z-score [6] | z-score [7] | composite z-score [8] | composite z-score [9] | z-score [10] | composite z-score [11] | z-score [12] | z-score [13] | z-score [14] | z-score [15] | composite z-score [16] | composite z-score [17] | composite z-score [18] | composite z-score [19] | composite z-score [20] |
| --- | --- | --- | --- | --- | --- | --- | --- | --- | --- | --- | --- | --- | --- | --- | --- | --- | --- | --- | --- | --- |
| OCc1ccc(C2=CC(c3cccs3)N(Cc3cccc(OC(F)(F)F)c3)CC2)cc1 (stereo not given) | 2.04 | -0.38 | 0.147 | -0.365 | 0.663 | 0.108 | 0.944 | 0.704 | 0.173 | -1.26 (inactive) | 0.136 | -4.06 (inactive) | 1.28 (inactive) | 1.54 (inactive) | -0.162 (inactive) | -0.0232 | -0.0719 | 0.761 | 1.16 | 1.05 |
| COC(=O)[C@@]1(Cc2ccccc2)[C@H]2c3cc(C(=O)N(C)C)n(C)c3C[C@H]2CN1C(=O)c1ccccc1 | 1.18 | 0.898 | 0.144 | 0.84 | -0.21 | 0.125 | -0.0935 | -0.627 | 0.668 | 1.59 (inactive) | 0.253 | -0.782 (inactive) | 0.323 (inactive) | 0.194 (inactive) | 0.189 (inactive) | 1.78 | 0.0091 | 0.0264 | 1.51 | -0.916 |
| CN1CCc2nc(CO)c(CO)cc2C1 | 1.08 | 0.635 | 0.11 | 0.291 | 0.398 | 0.576 | 1.02 | 0.263 | -0.0298 | -0.529 (inactive) | 0.233 | -0.0958 (inactive) | 0.424 (inactive) | 1.37 (inactive) | -0.0826 (inactive) | 0.0991 | 0.0442 | -0.0701 | 0.557 | 0.424 |
| CCCC=C(CCC)[C@@H](NP(=O)(c1ccccc1)c1ccccc1)c1ccccc1 | 0.0583 | 1.03 | 0.206 | 0.819 | 0.139 | 0.407 | 1.23 | 0.169 | 0.207 | 1.19 (inactive) | -0.0444 | -0.411 (inactive) | 0.168 (inactive) | 0.201 (inactive) | 0.89 (inactive) | 0.821 | -0.168 | 0.364 | 0.368 | -0.0623 |
| CCCc1cc2c(n1Cc1ccco1)C(C)C1CN(C(=O)c3ccccc3)C(C)(C(=O)OC)C21 (stereo not given) | 1.7 | 0.806 | 0.307 | 0.717 | 1.13 | -0.0321 | -0.0794 | 0.494 | 1.29 | -7.6 (inactive) | 0.326 | -2.79 (inactive) | 0.666 (inactive) | 0.394 (inactive) | 0.718 (inactive) | 1 | 0.173 | 0.556 | 0.944 | 0.357 |
| CCCc1cc2c(n1Cc1cccc(Cl)c1)C(C)C1CN(C(=O)c3ccccc3)C(C)(C(=O)OC)C21 (stereo not given) | 2.37 | 1.23 | 1.16 | 0.989 | -0.264 | -1.1 | 1.95 | -0.763 | 1.44 | 0.566 (inactive) | 0.318 | -2.78 (inactive) | 0.00978 (inactive) | 0.0041 (inactive) | -1.1 (inactive) | 0.78 | 0.138 | -0.0514 | 1.27 | -0.083 |
| C[C@@H]1OC=C2[C@@H](O)[C@H]3O[C@H]3C(=O)[C@]23[C@H]1[C@H]1C2=C([C@@H](O)[C@H]4O[C@H]4C2=O)[C@@H]3O[C@@H]1C | -0.317 | -0.556 | -0.171 | -0.559 | 0.0982 | 0.0979 | 0.774 | 0.277 | -0.351 | -0.563 (inactive) | -0.0894 | 0.612 (inactive) | 0.389 (inactive) | 1.01 (inactive) | 1.04 (inactive) | -0.0542 | -0.206 | 0.924 | 0.419 | 0.881 |
| C=C(CC1(C(C)NP(=O)(c2ccccc2)c2ccccc2)CC1)c1ccccc1 (stereo not given) | 2.95 | 1.25 | 0.788 | 0.94 | 0.3 | -0.34 | -0.147 | 0.0368 | 0.501 | 2.67 (inactive) | 0.41 | -2.48 (inactive) | -0.917 (inactive) | 0.0109 (inactive) | 1.49 (inactive) | 0.416 | 0.122 | -1.03 | 0.0087 | 0.0881 |
| COc1cc2c(cc1O)C(C)N(C)CC2 (stereo not given) | -0.0259 | -1.17 | -0.45 | -0.227 | -0.114 | 0.0683 | 0.599 | -0.692 | 0.0591 | -1.06 (inactive) | -0.0967 | 0.639 (inactive) | 0.67 (inactive) | 0.0655 (inactive) | -0.497 (inactive) | 0.0031 | -0.0468 | -0.638 | -0.744 | -0.12 |
| OCc1ccc(C2=CC(C3CC3)N(Cc3sc4ccccc4c3Cl)CC2)cc1 (stereo not given) | 2.28 | 1.17 | 0.257 | 0.483 | 1.06 | 0.867 | 0.941 | 0.853 | 0.42 | -1.57 (inactive) | 0.074 | -3.22 (inactive) | -0.259 (inactive) | 7.14 (inactive) | -2.05 (inactive) | 0.337 | 0.0028 | 0.771 | 0.679 | 1.65 |
| C[C@H]1O[C@H]2C3=C(C(=O)[C@@H]4O[C@@H]4[C@@H]3O)[C@@H]1[C@@H]1[C@@H](C)OC=C3[C@@H](O)[C@H]4O[C@H]4C(=O)[C@]312 | -0.652 | -0.539 | -0.27 | -0.727 | -0.72 | -0.0771 | 0.344 | -0.235 | 0.202 | -1.61 (inactive) | -0.176 | -3.24 (inactive) | -1.61 (inactive) | 1.65 (inactive) | 1.76 (inactive) | -0.418 | -0.208 | 0.251 | -0.306 | 0.534 |
| COC(=O)[C@H]1[C@H](c2ccccc2)C(=O)[C@]2(O)c3ccccc3O[C@@]12c1ccccc1 | -0.179 | 0.382 | 0.227 | 0.826 | 0.402 | 0.186 | 0.866 | 0.266 | 0.167 | -1.9 (inactive) | 0.129 | -0.962 (inactive) | -1.45 (inactive) | -0.161 (inactive) | -0.474 (inactive) | 0.287 | -0.101 | 0.202 | 0.163 | 0.615 |
| CCCC[C@@H]1C[C@H]1[C@@H](NP(=O)(c1ccccc1)c1ccccc1)c1ccc(Cl)cc1 | 1.23 | -0.212 | 0.343 | -0.741 | -1.38 | -0.748 | 0.179 | -1.83 | 0.319 | 0.183 (inactive) | 0.0234 | -0.971 (inactive) | -0.451 (inactive) | -0.379 (inactive) | -0.273 (inactive) | 0.239 | 0.157 | -1.53 | -0.202 | -1.29 |
| CCCc1cc2c(n1CCO)C(C)C1CN(C(=O)c3ccccc3)C(C)(C(=O)OC)C21 (stereo not given) | 2.55 | 1.14 | 1.42 | 0.64 | -0.315 | -0.634 | 0.9 | -0.875 | 1.25 | 1.54 (inactive) | 0.559 | -0.938 (inactive) | 0.251 (inactive) | 1.74 (inactive) | 0.444 (inactive) | 1.04 | 0.414 | 0.726 | 1.02 | -0.898 |
| COC(=O)[C@H]1C(=O)c2ccccc2O[C@@](C(=O)OC)(c2ccccc2)[C@@H]1c1ccccc1 | -0.34 | -1.34 | 0.0173 | -1.75 | -0.245 | -0.105 | -0.778 | -0.0506 | -0.738 | 0.164 (inactive) | 0.107 | -1.35 (inactive) | 0.352 (inactive) | -0.523 (inactive) | 1.24 (inactive) | -0.37 | 0.177 | 0.0049 | 0.0856 | 0.0053 |
| C[C@@H]1Cc2c(cnc3c2CN(C)CC3)CO1 | -0.528 | -0.336 | 0.391 | -0.383 | 0.783 | 0.664 | 0.0621 | 1.27 | -0.23 | -0.345 (inactive) | 0.0844 | -1.38 (inactive) | -0.181 (inactive) | -0.258 (inactive) | -1.05 (inactive) | -0.179 | -0.0523 | 0.742 | 1.12 | 1.71 |
